Results published in ChEMBL document CHEMBL3988442, “University of Dundee, Small-Polar-MMV Screening Library” (2021).
Out of some 48,000 compounds screened, about 13,000 (27%) showed an effect of 50% or more. This is one part of the list.

system: Wolbachia pipientis; test: Anti-Wolbachia Cell-Based Screen; format: functional; design: scale not given: in the data most compounds retested in dose-response had high values; settings: 5 µM

SMILES	Percent Effect [%]
CN(C)C(=O)N1CC[C@]2(O)CCN(C(=O)c3ccc(C#N)nc3)C[C@@H]2C1	0.1052
O=C(O)C(F)(F)F.c1ncn(Cc2cn3c(n2)CN(CC2CCCC2)CC3)n1	-2.888
CCC(C)(CC(=O)OC)NCc1c(C)noc1C (stereo not drawn)	-10.12
CCc1n[nH]c(C2CN(C(=O)c3cc4c(s3)CCCC4)CCO2)n1 (stereo not drawn)	-2.74
CC(C)C(=O)N1CCCC(Cc2ccccn2)C1 (stereo not drawn)	90.21
CCc1ccc(C(=O)Nc2ccc3c(c2)N(C)CCN(C)C3)o1	68.84
CN(c1cccnc1N1CCCC1)S(=O)(=O)c1cnn(C)c1	8.889
CN1CC(c2cc(O)nc(NCc3ccccc3Cl)n2)CC1=O (stereo not drawn)	83.2
O=C(CCCC1CCCC1)NS(=O)(=O)CC1CC1	4.87
Cc1ccccc1CNC(=O)N1CC[C@@H]2CN(C)S(=O)(=O)[C@@H]2CC1	-7.794
Nc1nccc(NCc2cc3n(n2)CCCN(C(=O)C2CCC2)C3)n1	-4.748
COc1ncc(CN2CCCC2c2[nH]ncc2C(=O)N(C)C)cn1 (stereo not drawn)	107.3
Cc1ccccc1[C@@H]1CN(CCCS(=O)(=O)N(C)C)C[C@H]1C(=O)O	-19.2
Cc1occc1C(=O)N1CCC2(CC1)CC(c1cccnc1)C(=O)N2C (stereo not drawn)	-9.568
Nc1ncc(-c2ccc(NC(=O)[C@@H]3CCCCN3)cc2)cn1	109.3
CCN1CCN(C(=O)CCC2CCN(C(C)CCC(=O)OC)CC2)CC1 (stereo not drawn)	-3.151
COCCNC(=O)Cn1cc(OCc2ccccc2)c(=O)cc1CO	143.5
COCCn1/c(=N\C(=O)CN(C)S(C)(=O)=O)sc2cc(Cl)ccc21	-11.47
CCc1cccc(NC(=O)CCC(=O)N(C)Cc2nc(C)c[nH]2)c1	-13.69
Cc1noc(C2CCN(C(=O)c3cc(Br)ccc3F)CC2)n1	2.952
Cc1ncsc1C(=O)N1CCc2[nH]nc(-c3ccc4c(c3)OCO4)c2C1	-9.39
CCc1nc(C)c([C@H]2CN(C)C[C@@H]2C(=O)Nc2ccccc2F)[nH]1	-8.421
N#CCc1ccc(OCC(=O)NS(=O)(=O)c2ccc(Cl)s2)cc1	-0.9374
CCN(CCC(=O)OC)C(=O)c1cccc(Cn2nc(C)cc2C)c1	2.618
O=C(O)CSc1nnc(-c2ccn[nH]2)n1-c1ccccc1C(F)(F)F	-29.49
Fc1ccc(OCc2noc(CN3CCc4cncnc4C3)n2)cc1	-13.93
CC(C)(C)OCCN(Cc1cccc(O)c1)C1CCC(O)CC1 (stereo not drawn)	-0.1894

SMILES	Percent Effect [%]
N#Cc1ccc(N2CCCN(CC(=O)N3CCC3)CC2)cc1	4.301
CCC(NC(=O)c1cccc(N2CCCC2=O)c1)c1ccc(OC)cc1 (stereo not drawn)	-14.69
CNC(=O)CCc1cc(C2CCN(c3cnccn3)CC2)nc(C)n1	127.7
Cc1nn(C)c(Cl)c1C1CCCN1C(=O)c1ccc[nH]1 (stereo not drawn)	99.71
Cc1cnc(N2CCC3(CC2)CC(NS(C)(=O)=O)CO3)nc1 (stereo not drawn)	-15.37
Cc1cccc(N(CCC(N)=O)C(=O)c2cnccn2)c1	-11.19
N#Cc1ccc(CNCC(C(=O)N2CCOCC2)c2ccccc2)cc1 (stereo not drawn)	-11.01
O=C(O)C(F)(F)F.O=C([C@@H]1COC[C@H]2CN(c3ccncn3)C[C@H]21)N1CCCCO1	-6.047
Cc1cc(NC(=O)CNC(C)(C)c2ccc3c(c2)OCO3)on1	4.007
COCC(=O)N1CCC2(CC1)c1ccccc1[C@@H](N1CCSCC1)[C@@H]2O	1.916
COCc1nc2cc(NCc3ncc[nH]3)ccc2o1	3.493
Cc1ccc(C)c(-c2csc(N)c2C#N)c1	-0.8217
Cc1noc(C)c1C(=O)Nc1ccc2ncn(CC(C)C)c(=O)c2c1	120.5
Cc1ccc(CN(C(=O)NCc2nnc3n2CCCCC3)C2CC2)o1	2.122
O=C1C[C@H]2CC[C@@H](CN1)N2C(=O)CCc1ccc2c(c1)OCO2	96.79
CCn1cncc1C1CC(=O)Nc2c1c(C)nn2-c1ccc(C)cc1 (stereo not drawn)	-3.451
CCn1cc(CN2CCC(C3CCN(C)CC3)CC2)cc1C#N	8.542
CC(C)CNC(=O)Nc1ccc(CN2CCOC2=O)cc1	-13.36
COCCN(C)C(=O)Nc1ccn(-c2cccc(C(F)(F)F)c2)n1	-15.63
O=c1[nH]c2ccccc2cc1CN(Cc1ccccn1)CC1CCCO1 (stereo not drawn)	7.522
CC(C)Cc1noc(CN2CCN(CCO)CC2)n1	-13.58
CNC(=O)CN1CCC(CN(C)Cc2ccncc2Cl)CC1	104.1
O=C(Nc1nnn[nH]1)c1ccc(-n2cccc2)c(F)c1	-12.4
Cc1ccc(C(=O)N2CCCC(NC(=O)C(C)C)C2)c(O)c1 (stereo not drawn)	9.198
O=C(C1CCCN(C2CCOCC2)C1)N1Cc2ccccc2C1 (stereo not drawn)	98.98
CCC(NC(=O)c1nn(C)cc1C(=O)O)c1ccc(C)cc1C (stereo not drawn)	113.8
